95 molecules from PubChem BioAssay AID1662 (Broad Institute, 2009) can be followed below.

Structures are written as SMILES. Among all 300,000 compounds or so, about 4,000 (1.3%) were called active.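 How the source made its calls: active means mean replicate score, as percent of positive control median, at least 50; inconclusive means mean below 50 but one replicate at or above 50; inactive means mean and every replicate below 50.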 The entries come from a sample that favours actives as a whole.

The nature of the test: S. pyogenes SKKanGAS growth inhibitors in kanamycin, primary screen, streptokinase expression inhibitor project, SKKanGAS strain, BacTiter-Glo luminescence (AID 1662).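 Further: strain carries kanamycin resistance gene driven by streptokinase promoter and grows in 40 µg/ml kanamycin; loss of luminescence reflects streptokinase promoter inhibition or plain growth inhibition; 0% = median of DMSO wells and 100% = positive control at its reference dose.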 Conditions: 6 h, at 7.5 µM, hits give high values.
On to `O=C(NCC(=O)N1CCN(c2ccccc2O)CC1)c1ccc2ccccc2c1`, for which the inhibition is 11.7% (inactive).
For `COc1ccc(/C=N/Nc2cc(N3CCOCC3)nc(C)n2)c(OC)c1`, the inhibition is 14.3% (inactive).
Consider `Cc1[nH]n(-c2cccc(Cl)c2)c(=O)c1-c1ccc(Cl)cc1`, for which the inhibition was 39.1% (inactive).
Take `O=C(N/N=C/c1ccccc1O)C1CCCC1`: the inhibition was 73.1% (active).
`COc1ccccc1CCC(=O)NNC(=O)c1ccncc1`: the inhibition was -5.32% (inactive).
As to `CCc1nnc(NC(=O)C2CC(=O)N(c3ccc4c(c3)OCCO4)C2)s1` (stereo not given), the inhibition was -3.71% (inactive).
Consider `Cc1ccc(C)c(C(C)NC(=O)C2CCCO2)c1` (stereo not given), for which the inhibition is 1.89% (inactive).
Take `CN(C)S(=O)(=O)c1cccc(-c2nn(-c3ccccc3)cc2/C=C2\SC(=S)N(CC(=O)O)C2=O)c1`: the inhibition is 25.2% (inactive).
With `Cc1ccc(-c2ccc(=O)n(Cc3ccc(F)cc3Cl)n2)cc1`, the inhibition is 12.7% (inactive).
On to `CC(C)(C)N1C(=O)[C@H]2[C@@H](c3ccc(Br)cc3)N3C(=O)N(c4cccc(Cl)c4)C(=O)[C@@]3(C)[C@H]2C1=O`, for which the inhibition was -0.18% (inactive).
In the case of `COc1ccc2c(c1)CC[C@@H]1[C@@H]2CC[C@]2(C)C(=O)CC[C@@H]12`, the inhibition was -7.32% (inactive).
Then `CN(c1ccccc1)S(=O)(=O)c1cc(C(=O)Nc2nc3ccccc3[nH]2)ccc1Cl`, with 58.3% (active); and `COc1cc(/C=N\Nc2nc(-c3cccs3)c(NC(C)=O)s2)ccc1O`, with 1.83% (inactive).
Then `C/C(=N\NC(=S)NC(C)C)c1ccc(C(C)(C)C)cc1`, with 15.9% (inactive).
Consider `Cc1nnc(SCC2=C(C(=O)O)N3C(=O)C(NC(=O)Cn4nc(C)c(Cl)c4C)C3SC2)s1` (stereo not given), for which the inhibition is 88.3% (active).
Take `S=C1Nc2cc(Cl)ccc2Sc2ccccc21`: the inhibition is 3.58% (inactive).
In the case of `CCC(C)C(=O)Nc1cc([N+](=O)[O-])ccc1Cl` (stereo not given), the inhibition is -5.67% (inactive).
On to `O=c1c(-c2ccccc2)coc2cc(O)ccc12`, for which the inhibition was 0.922% (inactive).
Then `CCN(CCn1cccn1)C(=O)CC1C(=O)NCCN1Cc1cccc(OC)c1OC` (stereo not given), with -6.29% (inactive); and `CCOC(=O)c1ccccc1NS(=O)(=O)c1c(C)nc2sccn2c1=O`, with -2.29% (inactive).
On to `Cc1cccn2c(CNCC(C)Oc3cccnc3)c(C(=O)N3CCOCC3)nc12` (stereo not given), for which the inhibition is -4.82% (inactive).
As to `C/C(=N\Nc1nncc2ccccc12)c1ccc(Cl)c([N+](=O)[O-])c1`, the inhibition was -1.2% (inactive).
As for `O=C(Nc1ccccc1Cl)Nc1cccc2cccnc12`, the figure is -4.43% (inactive); as for `CC(C)(C)Nc1nc(-c2ccccn2)nc2ccccc12`, 87.4% (active); as for `CN1CCC(CN)(N2CCN(c3ccccc3)CC2)CC1`, -3.22% (inactive).
Turning to `Cc1cc(N)n2nc(-c3ccc(C(C)(C)C)cc3)cc2n1`, the inhibition was 38.2% (inactive).
In the case of `Fc1ccccc1CNC(=S)Nc1ccc(Cl)cc1`, the inhibition is 18% (inactive).
As for `COC(=O)N/N=C/c1c[n+]([O-])c2ccccc2[n+]1[O-]`, the figure is 50.6% (active).
Consider `O=C(O)CCN(Cc1ccccc1)S(=O)(=O)c1c(Cl)cccc1Cl`, for which the inhibition is 8.43% (inactive).
`NC(=O)C1CC(=O)N(c2ccc(OCC(=O)NCc3ccccc3)cc2)C1` (stereo not given): the inhibition is 1.49% (inactive).
Consider `COc1cc(OC)cc(C(=O)NC(=S)N2CCN(c3ccc(C(F)(F)F)cc3[N+](=O)[O-])CC2)c1`, for which the inhibition is 86.6% (active).
In the case of `C/C(=N\NC(=O)c1ccoc1C)c1ccccc1O`, the inhibition was 4.94% (inactive).
With `CN(CC(=O)Nc1c(Cl)cccc1Cl)C(=O)CNC(=O)C1CCCCC1`, the inhibition is -1.53% (inactive).
`CC1(C(=O)NNC(=S)NCC2CCCO2)CC1(Cl)Cl` (stereo not given): the inhibition was 2.55% (inactive).
In the case of `NNc1nc2c(Cl)cccc2s1`, the inhibition is -7.59% (inactive).
For the molecule `C/[N+]([O-])=C\c1ccc([N+](=O)[O-])o1`, the inhibition was 1.43% (inactive).
Turning to `CC(C)(C)NC(=O)CN(C(=O)c1ccc(Cl)nc1)c1cccc2ccccc12`, the inhibition is -17.5% (inactive).
As for `Cc1cccc(N2CCN(C(=O)c3cnn4c(C(F)F)cc(-c5ccccc5)nc34)CC2)c1C`, the figure is 38.6% (inactive).
As for `CN1CCN(c2cc3c(cc2F)c(=O)c(C(=O)O)cn3CCF)CC1`, the inhibition is 66.8% (active).
With `COc1ccc(C(CNC(=O)c2cccc(NS(=O)(=O)c3ccc(C)c(F)c3)c2)N2CCCC2)cc1` (stereo not given), the inhibition was -16% (inactive).
As for `CC(C)CCNC(=O)CCNS(=O)(=O)c1ccc(Cl)cc1`, the figure is -4.22% (inactive); as for `O=C(Nc1nnc(-c2ccco2)o1)c1ccc(S(=O)(=O)N2CCOCC2)cc1`, 1.36% (inactive); as for `O=C(NNC(=S)NC(=O)c1cn(-c2ccccc2)nc1-c1ccccc1)c1ccncc1`, 99.7% (active).
In the case of `Cc1c(C(N)=O)sc2ncn(CCOc3ccccc3)c(=O)c12`, the inhibition was 2.66% (inactive).
With `O=C(CCn1c(=O)[nH]c2ccccc2c1=O)NCCCN1CCN(c2cccc(Cl)c2)CC1`, the inhibition is 2.26% (inactive).
As to `O=C(NCCc1ccccn1)c1cc(-c2ccc(Cl)cc2)nc2ccccc12`, the inhibition was 1.78% (inactive).
As for `Cc1[nH]n(-c2ccc(Cl)cc2)c(=O)c1/C=N/n1c(C)nc2ccccc2c1=O`, the inhibition is 69.1% (active).
As to `O=C(Nc1cccc(-c2nc3ccccc3[nH]2)c1)c1ccc(C(=O)Nc2cccc(-c3nc4ccccc4[nH]3)c2)cc1`, the inhibition was 64% (active).
`COc1cc(/C=C(\C#N)c2nc3c(s2)CC(C)CC3)ccc1O` (stereo not given): the inhibition is 10.1% (inactive).
Turning to `Cc1cc(Cl)c2oc(C(=O)NC(C)c3ccncn3)c(C)c2c1` (stereo not given), the inhibition is -5.52% (inactive).
In the case of `CC(C)COC(=O)n1c(=O)oc2ccc(S(=O)(=O)N3CCCCC3)cc21`, the inhibition was -4.31% (inactive).
As to `CCOCCCNC(=S)N1CCC(NC(=O)C2CCCCC2)CC1`, the inhibition is -0.571% (inactive).
On to `CCc1ccc(N(CC(=O)NCc2cccnc2)S(=O)(=O)c2ccccc2)cc1`, for which the inhibition was -18.2% (inactive).
`COc1ccc(C(=NN)c2ccc(OC)cc2)cc1`: the inhibition was -9.25% (inactive).
Turning to `CC(C)C(=O)Nc1nnc(SCC(=O)N2C(C)CCCC2C)s1` (stereo not given), the inhibition is -1.25% (inactive).
In the case of `CCOc1ccc2nc(Nc3nc4ccc(NC(C)=O)cc4s3)sc2c1`, the inhibition is 62.6% (active).
With `CC(C)=CCc1c(O)c(CC=C(C)C)c2occ(-c3ccc(O)cc3)c(=O)c2c1O`, the inhibition was 105% (active).
As for `CN(C(=O)Nc1ccc(Cl)cc1)n1cnc2ccccc2c1=O`, the figure is 3.63% (inactive).
As to `CC(C)c1ccccc1OCC(O)CN(CC(O)COc1cccc2ccccc12)C(C)C` (stereo not given), the inhibition is 97.9% (active).
Take `COc1cc(OC)c(OC)cc1CN1CCN(C(=O)c2cccc3ccccc23)CC1`: the inhibition was -1.09% (inactive).
Regarding `CCOC(=O)c1ccc(NC(=O)c2nc[nH]c2C(=O)N[C@@H](CCCCNC(=O)OC(C)(C)C)C(=O)OC(C)(C)C)cc1`, the inhibition was 50.8% (active).
As for `CC1=C2C(=O)OC(c3ccoc3)C2(C)CCC1` (stereo not given), the inhibition was -13.7% (inactive).
On to `COc1ccc2nc(NC(=O)NC3CCCCC3)sc2c1`, for which the inhibition was -5.74% (inactive).
For the molecule `COC(=O)c1cc(-c2cccs2)nc2ccccc12`, the inhibition is -7.36% (inactive).
Turning to `COc1ccccc1/C=N/Nc1nc(C)c(C(C)=O)s1`, the inhibition is -9.03% (inactive).
With `Cc1ccc(C(=O)NC(=S)Nc2ccccc2C)cc1`, the inhibition is -6.14% (inactive).
For the molecule `COc1ccccc1-c1nc(SC)n[nH]1`, the inhibition was -1.68% (inactive).
Consider `C=CCOc1cccc(C2C(C(=O)c3ccc(C)o3)=C(O)C(=O)N2c2nnc(C)s2)c1` (stereo not given), for which the inhibition was 7.43% (inactive).
Consider `COc1ccc(C(=O)NC(=S)NNC(=O)CCc2ccccc2)cc1`, for which the inhibition is 9.14% (inactive).
As to `O=C(O)c1cccc(S(=O)(=O)Nc2ccc(O)cc2Sc2nc3ccccc3s2)c1`, the inhibition was 8.92% (inactive).
For the molecule `CC(=O)Nc1ccc(NC(=O)CSc2ncnc3c2cnn3Cc2ccccc2)cc1`, the inhibition is 3.94% (inactive).
For the molecule `O=C(CN1C(=O)NC2(CCCC2)C1=O)NCC1CCCO1` (stereo not given), the inhibition was -1.73% (inactive).
On to `Cc1cccc(N(CC(=O)N=Nc2c(O)[nH]c3ccccc23)S(C)(=O)=O)c1C`, for which the inhibition is 15.7% (inactive).
Regarding `O=C(COC(=O)c1ccccc1)Nc1ccccc1Sc1ccccc1`, the inhibition is 58.2% (active).
As to `O=C(NCc1ccncc1)C1CCCN(S(=O)(=O)c2ccc(Br)cc2)C1` (stereo not given), the inhibition is 3.53% (inactive).
In the case of `C[C@H]1CC[C@]2(O[C@@H](CCO)C[C@@H](O)[C@@H]2O)O1`, the inhibition is -3.21% (inactive).
Turning to `O=C(N/N=C/c1cccc([N+](=O)[O-])c1)c1ccncc1`, the inhibition is 1.34% (inactive).
With `CCN1C(=O)[C@H]2[C@@H](c3ccc(-c4ccc(F)cc4)cc3)N[C@@](Cc3ccccc3)(C(=O)OC)[C@H]2C1=O`, the inhibition was 9.27% (inactive).
As for `COC(=O)Cn1cc(/C=C/[N+](=O)[O-])c2ccccc21`, the figure is 0.686% (inactive); as for `O=C(O)c1ccc(NS(=O)(=O)c2ccc3c(c2)C(=O)c2cc(S(=O)(=O)Nc4ccc(C(=O)O)cc4)ccc2-3)cc1`, 7.11% (inactive); as for `NC(=O)c1nnsc1-c1ccc(-c2snnc2C(N)=O)cc1`, 2.07% (inactive).
On to `COC(=O)CNC(c1ccccc1Cl)c1cc(Br)ccc1NC(=O)CCN1CCOCC1` (stereo not given), for which the inhibition is -3.8% (inactive).
As for `COc1ccc(N(C(=O)c2snc(C(N)=O)c2N)C(C(=O)NC2CCCC2)c2ccco2)cc1OC` (stereo not given), the figure is 2.77% (inactive); as for `O=[N+]([O-])/C=C/c1ccc2c(ccn2Cc2ccccc2)c1`, 81% (active).
Take `Cc1cc(C)cc(C(=O)NC(CC(N)=O)c2ccc(N3CCC(N4CCCCC4)CC3)c([N+](=O)[O-])c2)c1` (stereo not given): the inhibition is -2.72% (inactive).
For `O=C(NC(Cc1c[nH]c2ccccc12)C(=O)N/N=C/c1ccc(Br)cc1)c1cccs1` (stereo not given), the inhibition is 66.8% (active).
Then `CCOc1cc(-c2cc(-c3ccc(NC(C)=O)cc3)nc(N)c2C#N)ccc1O`, with 83.8% (active); and `CCCCCC(O)(CCN1CCCCC1)c1ccccc1` (stereo not given), with -0.734% (inactive).
Consider `COc1ccc(C2CC(c3ccc(C)cc3)Nc3ncnn32)cc1` (stereo not given), for which the inhibition was -7.13% (inactive).
Take `FC(F)(F)c1cc(-c2cccs2)nc(NCc2ccco2)n1`: the inhibition was -2.9% (inactive).
Turning to `COc1ccc(C(=O)Nc2ccc(C3(C#N)CCCC3)cc2)cc1OC`, the inhibition is 0.181% (inactive).
`CN1CCN(C2Cc3ccc(Cl)cc3Sc3ccc(F)cc32)CC1` (stereo not given): the inhibition is 68.7% (active).
As for `COCC1CCN(C(=O)C2CCC(=O)N(CC3CCCCC3)C2)CC1` (stereo not given), the figure is -1.21% (inactive); as for `CC1CCCCN1S(=O)(=O)c1ccc(C(=O)Nc2nnc(-c3cccs3)o2)cc1` (stereo not given), 99.8% (active).
Take `NC(=O)NC(=O)CSc1nc2cc([N+](=O)[O-])ccc2n1-c1cccc(C(F)(F)F)c1`: the inhibition is 97.7% (active).
